Measured values taken from PubChem BioAssay (NCATS).
Where “and” joins values, the source holds several entries; their conditions need not be identical. Equal entries are not always repeated. Records with an inconclusive call do not appear. Calls of active or inactive are those of the source. Unless noted, the call rests on the fitted dose curve; in most records, active means well fitted curve in the direction sought with a large enough effect; inconclusive means small, poorly fitted or top-dose-only effect, or another doubt; inactive means no such curve, though single readings can be large; an effect the other way counts as inactive or inconclusive. Peptide text beside a SMILES is read from it.

Key:
[1] = target: Voltage-gated inwardly rectifying potassium channel KCNH2 (Homo sapiens) (UniProt Q12809); test: qHTS Assay for Small Molecule Inhibitors of the Human hERG Channel Activity (AID 588834);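 further: lower thallium flux fluorescence means stronger hERG block; nearly all actives have a fitted effect of over 50% in size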; further: potency means the concentration at half of the fitted maximal effect
Chain of Voltage-gated inwardly rectifying potassium channel KCNH2 (Homo sapiens) (Q12809 whole entry, looked up): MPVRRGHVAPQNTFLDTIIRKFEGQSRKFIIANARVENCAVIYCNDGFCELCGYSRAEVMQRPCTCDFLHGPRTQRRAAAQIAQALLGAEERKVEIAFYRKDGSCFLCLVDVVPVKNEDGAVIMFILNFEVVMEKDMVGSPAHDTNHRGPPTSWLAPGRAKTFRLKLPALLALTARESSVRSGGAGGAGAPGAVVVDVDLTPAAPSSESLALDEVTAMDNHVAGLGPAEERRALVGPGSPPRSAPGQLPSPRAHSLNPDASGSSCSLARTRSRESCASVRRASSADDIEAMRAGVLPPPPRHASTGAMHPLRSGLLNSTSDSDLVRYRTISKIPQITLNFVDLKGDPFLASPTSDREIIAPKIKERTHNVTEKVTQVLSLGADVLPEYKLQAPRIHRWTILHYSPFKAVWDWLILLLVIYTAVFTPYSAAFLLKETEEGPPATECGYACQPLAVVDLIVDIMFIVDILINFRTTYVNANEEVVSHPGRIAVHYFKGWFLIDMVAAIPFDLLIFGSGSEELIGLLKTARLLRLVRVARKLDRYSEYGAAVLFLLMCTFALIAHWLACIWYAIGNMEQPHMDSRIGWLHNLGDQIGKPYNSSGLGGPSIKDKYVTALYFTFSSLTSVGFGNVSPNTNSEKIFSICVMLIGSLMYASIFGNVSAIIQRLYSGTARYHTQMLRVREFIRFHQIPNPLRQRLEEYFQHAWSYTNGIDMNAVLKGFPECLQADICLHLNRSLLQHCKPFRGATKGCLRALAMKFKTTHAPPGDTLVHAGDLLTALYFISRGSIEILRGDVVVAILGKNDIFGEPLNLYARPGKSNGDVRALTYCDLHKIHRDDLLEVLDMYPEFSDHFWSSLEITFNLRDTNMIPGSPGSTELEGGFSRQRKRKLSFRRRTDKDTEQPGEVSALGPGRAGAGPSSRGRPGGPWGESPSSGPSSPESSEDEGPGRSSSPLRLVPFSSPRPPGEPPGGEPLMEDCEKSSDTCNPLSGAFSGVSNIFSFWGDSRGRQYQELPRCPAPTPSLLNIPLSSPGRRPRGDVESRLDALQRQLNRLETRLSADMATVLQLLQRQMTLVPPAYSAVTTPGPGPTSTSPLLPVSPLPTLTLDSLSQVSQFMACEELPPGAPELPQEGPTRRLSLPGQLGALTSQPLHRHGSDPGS
Method in brief: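 Thallium serves as surrogate for K+ influx through BacMam-delivered hERG in U2OS cells. Compounds are added for about 10 minutes after dye loading; stimulation buffer then starts flux, monitored kinetically on FDSS.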

[2] = target: Luciferin 4-monooxygenase (Photinus pyralis) (UniProt P08659); test: Biochemical firefly luciferase enzyme assay for NPC (AID 624030);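 further: purified P. pyralis luciferase at 10 nM with luciferin and ATP substrate; series mostly up to about 59 µM; 0% = DMSO and -100% = full luciferase inhibition by PTC124 control; nearly all actives have a fitted effect of over 70% in size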
Chain of Luciferin 4-monooxygenase (Photinus pyralis) (P08659 whole entry, looked up): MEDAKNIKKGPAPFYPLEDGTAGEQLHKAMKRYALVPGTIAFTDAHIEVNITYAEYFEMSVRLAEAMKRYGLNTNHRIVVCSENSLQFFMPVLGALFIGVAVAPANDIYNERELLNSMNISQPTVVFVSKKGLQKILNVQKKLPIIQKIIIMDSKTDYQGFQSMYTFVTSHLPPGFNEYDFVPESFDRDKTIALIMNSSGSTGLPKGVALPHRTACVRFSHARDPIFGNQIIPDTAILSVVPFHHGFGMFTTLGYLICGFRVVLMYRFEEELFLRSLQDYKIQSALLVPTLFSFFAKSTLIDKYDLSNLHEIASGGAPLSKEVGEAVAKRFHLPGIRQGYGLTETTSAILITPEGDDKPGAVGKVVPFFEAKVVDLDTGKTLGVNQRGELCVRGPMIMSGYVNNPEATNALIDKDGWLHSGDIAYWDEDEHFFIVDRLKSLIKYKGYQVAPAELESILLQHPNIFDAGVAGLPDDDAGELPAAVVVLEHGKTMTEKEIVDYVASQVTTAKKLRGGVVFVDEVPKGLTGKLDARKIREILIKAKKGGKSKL
Method in brief: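 Direct inhibition of firefly luciferase enzyme (10 nM final, 50 mM Tris Acetate) assessed by luminescence within 5 minutes. Percent activity scaled between DMSO and PTC124 positive control, with concentration-effect curves classified by fit quality and response.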

[3] = S16 Schwann cell viability assay (CellTiter-Glo assay) (AID 624031);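 further: native untransfected S16 rat Schwann cells; cellular ATP luminescence as a viability measure; series mostly up to about 58 µM; plate controls were DMSO-treated cells for no effect and cell-free wells for full effect; nearly all actives have a fitted effect of over 70% in size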
Method in brief: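 Concentration-effect curves come from CellTiter-Glo luminescence of S16 rat Schwann cells after 24 h compound exposure. Each reading was normalized to DMSO wells (0%) and wells without cells, and curves were ranked by r2 and response magnitude.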

[4] = S16 Schwann cell PMP22 intronic element beta-lactamase assay (AID 624044; calls by dose curve;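 further: 0% = DMSO and -100% = potassium clavulanate positive control; nearly all actives have a fitted effect of over 15% in size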)
Method in brief: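 Beta-lactamase reporter under a PMP22 intronic regulatory element in stable S16 rat Schwann cells; 24 h compound exposure. 460 nm blue signal normalized between DMSO (0%) and potassium clavulanate, with 535 nm FRET tracking viability; curves classed by r2 and response.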

[5] = S16 Schwann cell PMP22 intronic element firefly luciferase assay (AID 624032); further: nearly all actives have a fitted effect of over 30% in size; further: potency means the concentration at half of the fitted maximal effect
Method in brief: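 Luciferase reporter of PMP22 intronic-element expression in stably transfected S16 rat Schwann cells, read by ONE-Glo luminescence after 24 h compound exposure at 37 C. Activity scaled between DMSO (0%) and positive-control PTC124; concentration-effect curves quality-classified.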

[6] = qHTS assay for small molecule disruptors of the mitochondrial membrane potential - 1 hr assay (AID 651754; calls by dose curve; further: on the % scale 0 is the no-effect control and ±100 the full control effect; nearly all actives have a fitted effect of over 35% in size)
Method in brief: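 Mitochondrial potential in living HepG2 cells after 1 hr compound treatment at 37C was read with Mito-MPS dye added for a further 30 min. Red aggregate and green monomer fluorescence were measured; loss of potential leaves dye as cytoplasmic monomers.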

[7] = qHTS assay for small molecule disruptors of the mitochondrial membrane potential - 5 hr assay (AID 651755; calls by dose curve; further: on the % scale 0 is the no-effect control and ±100 the full control effect; nearly all actives have a fitted effect of over 40% in size)
Method in brief: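 Membrane-potential dye readout: red aggregate (540 ex/590 em) versus green monomer (490 ex/535 em) fluorescence after 30 min dye loading, following 5 hr compound exposure at 37C of overnight-plated HepG2 cells.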

[8] = target: Tumor necrosis factor (Homo sapiens) (UniProt P01375); test: qHTS assay to identify small molecules that stimulate Tumor Necrosis Factor-alpha (TNF-alpha) secretion (AID 651757; active means well fitted curve in the direction sought with a large enough effect in the signal ratio; the % refers to the signal ratio; further: 0% is about no effect)
Chain of Tumor necrosis factor (Homo sapiens) (P01375 whole entry, looked up): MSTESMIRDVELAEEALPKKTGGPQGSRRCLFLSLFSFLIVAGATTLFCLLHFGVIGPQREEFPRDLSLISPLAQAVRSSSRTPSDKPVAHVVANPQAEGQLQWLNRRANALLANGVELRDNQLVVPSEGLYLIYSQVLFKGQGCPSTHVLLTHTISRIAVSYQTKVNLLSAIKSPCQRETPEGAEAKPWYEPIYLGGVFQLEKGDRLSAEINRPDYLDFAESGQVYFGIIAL
Method in brief: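 Secreted TNF-alpha quantified by TR-FRET sandwich of two labeled anti-TNF-alpha antibodies, incubated 3 hr at room temperature. Preceded by 17 hr, 37 C compound treatment of THP-1 cells at 3000 cells/well.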

[9] = qHTS assay for small molecule activators of the p53 signaling pathway (AID 651743; active means well fitted activation curve with a large enough effect in the signal ratio, not every such curve was filed as active; the % refers to the signal ratio; further: series mostly up to about 92 µM; % of control where 0% means no effect); settings: HCT-116 p53RE-bla, beta-lactamase FRET ratio, 16 h; activation: stronger effect = higher value
Method in brief: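 After 16 hours compound treatment at 37 C, HCT-116 cells stably expressing p53RE-driven beta-lactamase were loaded with LiveBLAzer B/G FRET substrate for 2 hours at room temperature. Fluorescence intensity served as the p53 activation read-out.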

[10] = qHTS assay for small molecule activators of the nuclear factor-kappa B (NF-kB) signaling pathway (AID 651749; active means well fitted activation curve with a large enough effect in the signal ratio; the % refers to the signal ratio; further: series mostly up to about 77 µM; % of control where 0% means no effect); settings: NF-kB-bla ME-180 cells, beta-lactamase FRET ratio, 16 h; stronger effect = higher value
Method in brief: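 Activation measured after 16 hr compound treatment at 37C, 5% CO2, of 2,000 ME-180 cells/well stably expressing an NF-kB response element–driven beta-lactamase reporter, via FRET-disruption fluorescence.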

COC(F)(F)C(Cl)Cl
inactive: Potency [1] | Potency [2] | Potency [3] | Potency [4]

CC(C)(C)NC(=O)[C@@H]1C[C@@H]2CCCC[C@@H]2CN1C[C@@H](O)[C@H](Cc1ccccc1)NC(=O)[C@H](CC(N)=O)NC(=O)c1ccc2ccccc2n1
active: Potency [1] 35.5 µM | Potency [5] 12.8 µM
inactive: Potency [2] | Potency [3] | outcome [6] | outcome [7] | outcome [8]

CC(C)N=c1cc2n(-c3ccc(Cl)cc3)c3ccccc3nc-2cc1Nc1ccc(Cl)cc1
inactive: Potency [2] | Potency [3] | Potency [4]
active: Potency [1] 7.08 µM

CC(=O)Oc1c(C)cc(OCC(O)CNC(C)C)c(C)c1C (centres undefined)
inactive: Potency [1] | Potency [2] | Potency [3] | Potency [5] | Potency [4]

CC[N+](C)(C)Cc1ccccc1Br
inactive: Potency [1] | Potency [2] | Potency [3] | Potency [4]

CC(=O)N[C@@H](CC(=O)O)C(=O)N[C@@H](CCC(=O)O)C(=O)O (Ac-Asp-Glu-OH)
inactive: Potency [1] | Potency [2] | Potency [3] | Potency [4]

O=C(O)c1cc(O)c2c(c1)[O][Bi][O]2
inactive: Potency [1] | Potency [2] | Potency [3] | Potency [4]

CCCCCCCCCCCCCCCC(=O)OCC(COC(=O)CCCCCCCCCCCCCCC)OC(=O)CCCCCCCCCCCCCCC
inactive: Potency [1] | Potency [2] | Potency [3] | Potency [4]

CCCCC(=O)O[C@]1(C(=O)CO)[C@H](C)C[C@H]2[C@@H]3CCC4=CC(=O)C=C[C@]4(C)[C@@]3(F)[C@@H](O)C[C@@]21C
inactive: Potency [1] | Potency [2] | Potency [3] | Potency [5] | Potency [4]

CC(C)(C)C(=O)OCOC(=O)[C@@H]1N2C(=O)[C@@H](N=CN3CCCCCC3)[C@H]2SC1(C)C
inactive: Potency [1] | Potency [2] | Potency [3] | Potency [4]

CC(O)CO (centres undefined)
inactive: Potency [1] | Potency [2] | Potency [3] | Potency [5] | Potency [4] | activation [9] 0.0778% and -3.92% | activation [10] 3.41% and -1.36% | outcome [6] | outcome [7] | outcome [8]

C[C@@H]1CCC2[C@@H](C)[C@@H](O)O[C@@H]3O[C@@]4(C)CC[C@@H]1[C@@]23OO4 (some centres undefined)
inactive: Potency [1] | Potency [2] | Potency [3] | Potency [4]
